High-throughput results deposited in PubChem by several laboratories.
Only some compounds are listed: those with a hit (about 1.4% of all), similar ones and a draw of the others.
RecA intein inh – blocks M. tuberculosis RecA intein splicing; actives 0.75% (n = 290,000); AID 2221; P9WHJ3; cell-free RecA intein splicing, fluorescence; inhibition, % (concentration not given with the values); in the data active = inhibition above about 30%
SARS 3CLpro inh – SARS-CoV 3CLpro protease inhibition. actives 0.14% (n = 290,000). recombinant SARS-CoV 3CLpro, quenched FRET peptide cleavage. AID 1706. inhibition, % at 6 µM; in the data active = inhibition above about 12%
PrPC surface inh – reduces human prion protein on the cell surface | inhibition, % at 13.8 µM | actives 0.43% (n = 370,000) | cell surface PrPC, TR-FRET read-out | AID 720596 | P04156; in the data active = inhibition above about 24%
BJeLR viability – kills HRASV12-expressing BJeLR cells; BJeLR (HRASV12) viability, CellTiter-Glo ATP luminescence, 48 h; inhibition, % (no concentration beside the values); actives 0.17% (n = 300,000); AID 1554; in the data active = inhibition above about 50%
PrP UTR inh – inhibition of PrP 5' UTR reporter expression | cell-based PrP 5' UTR mRNA reporter, plate reader | inhibition, % (no concentration beside the values) | actives 0.35% (n = 340,000) | AID 488862; in the data active = inhibition above about 52%
Mtb hypoxia rep – inhibitors of hypoxia-regulated fluorescent reporter in Mycobacterium tuberculosis | M. tuberculosis hypoxia-regulated fluorescent reporter, fluorescence | fluorescence inhibition, % (test concentration not listed) | actives 0.1% (n = 300,000); in the data active = fluorescence inhibition mostly above about 23%, no sharp cut-off; inactive = mostly below about 17%
GFP chromophore – counter-screen GFP chromophore formation inhibition. actives 83% (n = 2,100). EC50, µM. AID 434968. shares compounds with RecA intein inh. cell-free GFP chromophore formation, fluorescence; call rule not given here
Of the large screens only hits and unclear results are named; the others gave an inactive call (follow-up assays come after a bar, where shown).

CS(=O)(=O)C1=NSC2=NC(=O)/C(=C\c3ccc(OC(=O)c4ccco4)cc3)C(=N)N21	RecA intein inh 35.0 (no result: PrPC surface inh, PrP UTR inh, Mtb hypoxia rep) | GFP chromophore inactive
Cc1ccccc1CS(=O)(=O)c1snnc1C	RecA intein inh 43.5 | GFP chromophore inactive
Cc1ccc(NC2=C/C(=N\S(=O)(=O)c3cccs3)c3ccccc3C2=O)c(C)c1	RecA intein inh 41 (no result: PrPC surface inh) | GFP chromophore 0.31
Cc1[nH][nH]c(=O)c1C(c1c(C)[nH][nH]c1=O)c1cn(Cc2ccccc2Cl)c2ccccc12	RecA intein inh 99 | GFP chromophore 0.51
CCn1nc(/C=C/c2ccccc2)nc2c(=O)n(C)c(=O)nc1-2	RecA intein inh 78.6 | GFP chromophore 0.309
CCOC(=O)CSc1nnc(NCC(=O)OC(C)C)c(=O)[nH]1	RecA intein inh 54.6 (no result: Mtb hypoxia rep) | GFP chromophore 36.6
O=[N+]([O-])c1cccc(C(=Nc2ccccc2)NO)c1	none
Cc1nn(-c2cccc(Cl)c2)c2c1C(c1cccnc1)C(C#N)=C(N)O2 (stereo not given)	RecA intein inh 34.7 | GFP chromophore 21.3
COC(CNC(=O)c1cccnc1)OC	none
CCc1cccc(CC)c1NC(=O)/C(C#N)=C/c1ccccc1C(F)(F)F	RecA intein inh 30.8 | GFP chromophore 32.3
CC(C)C[C@H]1C(=O)N2CCC[C@H]2[C@]2(O)O[C@](NC(=O)[C@@H]3C=C4c5cccc6[nH]c(Br)c(c56)CC4N(C)C3)(C(C)C)C(=O)N12 (stereo not given in full)	RecA intein inh 55.6 (no result: Mtb hypoxia rep) | GFP chromophore inactive
COc1cc(/C=C2/SC(=S)N(Cc3ccccc3)C2=O)ccc1OCC(=O)O	RecA intein inh 36.9 (no result: Mtb hypoxia rep) | GFP chromophore 32.6
CCCC(=O)NC(c1ccc(C(C)C)cc1)c1ccc2cccnc2c1O (stereo not given)	none (no result: Mtb hypoxia rep)
O=C(CCl)N1CCN(S(=O)(=O)c2ccc3ccccc3c2)CC1	RecA intein inh 76 | GFP chromophore 28
COc1ccc(C2CC=C(C(=O)O)CN2S(=O)(=O)c2ccc(C)cc2)cc1OC (stereo not given)	none (no result: RecA intein inh, SARS 3CLpro inh, PrPC surface inh, BJeLR viability, PrP UTR inh)
Cc1ccc(Nc2ccc(C(=O)NCCc3ccccc3)cn2)cc1	none
CCCNC1CCc2nc(N)sc2C1 (stereo not given)	none (no result: RecA intein inh, SARS 3CLpro inh, PrPC surface inh, BJeLR viability, PrP UTR inh)
C=CCN=C1NN=C(c2cc(C)n(CCOC)c2C)CS1	none
CCC(CC)C(=O)NCc1ccc2c(c1)cc(C)n2C	RecA intein inh 31.3 | GFP chromophore inactive
Cc1ccc(C=NNC(=S)Nc2cccc(S(=O)(=O)N(C)C)c2)o1	none (no result: RecA intein inh, SARS 3CLpro inh, PrPC surface inh, BJeLR viability, PrP UTR inh)
COC(=O)NN=Cc1c(C)cc(C)cc1C	none (no result: RecA intein inh, SARS 3CLpro inh, PrPC surface inh, BJeLR viability, PrP UTR inh)
COc1ccc(NC(=O)CCC(=O)NN=Cc2ccncc2)cc1	none (no result: RecA intein inh, SARS 3CLpro inh, PrPC surface inh, BJeLR viability, PrP UTR inh)
N#CC1=C(N)Oc2n[nH]c(-c3ccc(F)cc3)c2C1c1cccnc1 (stereo not given)	RecA intein inh 75.4 (no result: Mtb hypoxia rep) | GFP chromophore 15.6
COc1cc(/C=C(\C#N)C(=O)NCCc2ccccc2)cc(OC)c1O	none
CCOc1cc(CNc2ccc3cn[nH]c3c2)ccc1OC	RecA intein inh 77.1 | GFP chromophore 11.8
CC(=O)c1cccc(NC(=O)C(OC(=O)c2cccc(S(=O)(=O)N(C)c3ccccc3)c2)c2ccccc2)c1 (stereo not given)	none
CC(CC(=O)NC(C)(C)C)=NNC(N)=S	none (no result: RecA intein inh, SARS 3CLpro inh, PrPC surface inh, BJeLR viability, PrP UTR inh)
Cc1[nH][nH]c(=O)c1C(c1ccc(-c2ccccc2C(=O)O)o1)c1c(C)[nH][nH]c1=O	RecA intein inh 96.1 | GFP chromophore 0.493
Cc1cccc(NC(=O)CCC2CCN(C(=O)C3CC=CCC3)CC2)c1 (stereo not given)	none
CC(=NO)C(C)(C)Nc1ccc(Cl)cc1	none (no result: RecA intein inh, SARS 3CLpro inh, PrPC surface inh, BJeLR viability, PrP UTR inh)
O=C(CS(=O)c1ccc(C(F)(F)F)cc1[N+](=O)[O-])Oc1ccccc1 (stereo not given)	RecA intein inh 66.0 | GFP chromophore 14.8
O=C(CCl)N(Cc1cc(=O)[nH]c2ccccc12)c1ccccc1	RecA intein inh 69 (no result: Mtb hypoxia rep) | GFP chromophore 11
Cc1[nH]nc2c1C(c1ccc(OC(=O)c3ccco3)cc1)C(C#N)=C(N)O2 (stereo not given)	RecA intein inh 73.5 | GFP chromophore 32.7
CCOC(=O)c1cc2cc3ccccc3cc2[nH]1	RecA intein inh 43.7 (no result: BJeLR viability) | GFP chromophore inactive
Cc1ccc(NC(=O)c2cc3ccccc3o2)cc1S(=O)(=O)N(C)C	none (no result: RecA intein inh, BJeLR viability)
